Source: PubChem BioAssay (NCI)
About 83,000 compounds went through this panel and 20% of them were active in at least one assay; those are over-represented in the sample as a whole.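 96-well plates, one dose, 48 hours. Percent growth reported; active if below 10.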 The source made the active and inactive calls.

Key:
Test in all cases: NCI-60 one-dose screen, 48 h (100 = growth as untreated, 0 = no growth, -100 = all killed)
Conditions in all cases: 10 µM unless noted
DU-145 prostate = system: DU-145 prostate
K-562 leukemia = system: K-562 leukemia
MALME-3M melanoma = system: MALME-3M melanoma
MDA-MB-231 breast = system: MDA-MB-231 breast
RXF 393 renal = system: RXF 393 renal
SF-268 CNS = system: SF-268 CNS
SF-295 CNS = system: SF-295 CNS
SF-539 CNS = system: SF-539 CNS
UACC-257 melanoma = system: UACC-257 melanoma
M14 melanoma = system: M14 melanoma
HCT-15 colon = system: HCT-15 colon
HT29 colon = system: HT29 colon
SNB-75 CNS = system: SNB-75 CNS
SNB-19 CNS = system: SNB-19 CNS
U251 CNS = system: U251 CNS
PC-3 prostate = system: PC-3 prostate
SK-MEL-5 melanoma = system: SK-MEL-5 melanoma
UACC-62 melanoma = system: UACC-62 melanoma
LOX IMVI melanoma = system: LOX IMVI melanoma
SK-MEL-28 melanoma = system: SK-MEL-28 melanoma

Measured: growth

COC(=O)c1nc(-c2ccccc2)oc1S(=O)(=O)NCC(c1ccc(Cl)cc1)N1CCCCC1 (stereo not given)
inactive: DU-145 prostate 97.9% | MALME-3M melanoma 99.1% | MDA-MB-231 breast 72.2% | RXF 393 renal 82.7% | SF-268 CNS 82.5% | SF-295 CNS 102% | SF-539 CNS 88.1% | UACC-257 melanoma 88% | M14 melanoma 38% | HCT-15 colon 49.1% | HT29 colon 45.8% | SNB-75 CNS 79% | SNB-19 CNS 81.1% | U251 CNS 59.6% | PC-3 prostate 58.3% | SK-MEL-5 melanoma 86% | UACC-62 melanoma 85.5% | LOX IMVI melanoma 43.9% | SK-MEL-28 melanoma 99.7%
active: K-562 leukemia 9.15%

CCN1C(=O)N(CC)C2C1NN=c1s/c(=C\c3ccccc3)c(=O)n12 (stereo not given)
inactive: MALME-3M melanoma 41.1% | RXF 393 renal 32% | SF-268 CNS 54.8% | UACC-257 melanoma 45.8% | HCT-15 colon 11% | SNB-75 CNS 20.8% | SNB-19 CNS 27.1% | PC-3 prostate 23.9% | UACC-62 melanoma 24.3% | LOX IMVI melanoma 15.9% | SK-MEL-28 melanoma 60.6%
active: DU-145 prostate 5.47% | K-562 leukemia 8.79% | MDA-MB-231 breast 2.86% | SF-295 CNS 5.04% | SF-539 CNS -12.5% | M14 melanoma 8.9% | HT29 colon 3.09% | U251 CNS 8.08% | SK-MEL-5 melanoma -9.58%

COc1cc(/C=N/NC(=O)c2ccc3nc(-c4ccc(Cl)cc4)[nH]c3c2)cc(OC)c1OC
inactive: DU-145 prostate 97.4% | K-562 leukemia 32.7% | MALME-3M melanoma 28.4% | MDA-MB-231 breast 103% | RXF 393 renal 36.3% | SF-268 CNS 79.7% | SF-295 CNS 44% | SF-539 CNS 43.8% | UACC-257 melanoma 54.3% | M14 melanoma 42% | HCT-15 colon 96% | HT29 colon 39.9% | SNB-75 CNS 86.6% | SNB-19 CNS 71% | U251 CNS 53.2% | PC-3 prostate 59.9% | SK-MEL-5 melanoma 41.9% | UACC-62 melanoma 28.7% | LOX IMVI melanoma 50.6% | SK-MEL-28 melanoma 46.5%

Cc1cc(N2CCOCC2)nc(N(CCCNc2ccnc3cc(Cl)ccc23)Cc2ccc3c(c2)OCO3)n1
active: K-562 leukemia -43.7% | MALME-3M melanoma -20.5% | MDA-MB-231 breast -37.1% | RXF 393 renal -75.6% | SF-295 CNS -69% | SF-539 CNS -75.4% | UACC-257 melanoma -31.5% | M14 melanoma -61.1% | HCT-15 colon -31.6% | HT29 colon -61% | SNB-75 CNS -43.3% | U251 CNS -47.6% | SK-MEL-5 melanoma -37.2% | UACC-62 melanoma -18.4% | LOX IMVI melanoma -90.8% | SK-MEL-28 melanoma -42.6%
inactive: DU-145 prostate 20.3% | SF-268 CNS 15% | SNB-19 CNS 40.6% | PC-3 prostate 15.9%

N#C/C(=C/C=C/c1ccccc1)S(=O)c1ccccc1 (stereo not given)
inactive: SNB-75 CNS 20.8%
active: DU-145 prostate -89.5% | K-562 leukemia 5.48% | MALME-3M melanoma -30.2% | MDA-MB-231 breast -54.2% | RXF 393 renal -84% | SF-268 CNS -31.3% | SF-295 CNS -28.8% | SF-539 CNS -74.5% | UACC-257 melanoma -33.9% | M14 melanoma -55.5% | HCT-15 colon -9.4% | HT29 colon -6% | SNB-19 CNS -5.13% | U251 CNS -81.5% | PC-3 prostate -34.1% | SK-MEL-5 melanoma -84.7% | UACC-62 melanoma -57% | LOX IMVI melanoma -80.7% | SK-MEL-28 melanoma -67.9%

O=c1cc(-c2nccc3c2[nH]c2ccccc23)c2cc(Cl)ccc2o1
inactive: DU-145 prostate 79.8% | K-562 leukemia 15.1% | MALME-3M melanoma 49.8% | MDA-MB-231 breast 62.5% | RXF 393 renal 82.2% | SF-268 CNS 54.6% | SF-295 CNS 13.9% | SF-539 CNS 17.6% | UACC-257 melanoma 35.4% | M14 melanoma 17.3% | HCT-15 colon 24.3% | SNB-75 CNS 39.8% | SNB-19 CNS 43.7% | U251 CNS 29.6% | PC-3 prostate 30.7% | SK-MEL-5 melanoma 32.1% | UACC-62 melanoma 45.5% | LOX IMVI melanoma 50.1% | SK-MEL-28 melanoma 64.6%
active: HT29 colon 7.6%

COc1ccccc1/C=C/C1=C(C)CCC(c2ccccc2OC)C1C (stereo not given)
inactive: K-562 leukemia 18.2% | MALME-3M melanoma 80.9% | MDA-MB-231 breast 17.2% | RXF 393 renal 28.5% | SF-268 CNS 16.3% | UACC-257 melanoma 57.9% | SNB-75 CNS 42.2% | SNB-19 CNS 19.6% | U251 CNS 15.4% | UACC-62 melanoma 10% | SK-MEL-28 melanoma 49.8%
active: DU-145 prostate -8.51% | SF-295 CNS -45.9% | SF-539 CNS 0.327% | M14 melanoma -10.7% | HCT-15 colon 9.57% | HT29 colon 5.56% | PC-3 prostate -33.2% | SK-MEL-5 melanoma -13.3% | LOX IMVI melanoma 7.24%

C#CC(F)(F)[C@]1(O)CCC2C3CCC4=CC(=O)CCC4=C3[C@@H](c3ccc(N(C)C)cc3)C[C@@]21C (stereo not given in full)
inactive: DU-145 prostate 104% | K-562 leukemia 85.9% | MALME-3M melanoma 103% | MDA-MB-231 breast 84.7% | RXF 393 renal 98.1% | SF-268 CNS 95.9% | SF-295 CNS 86.2% | SF-539 CNS 82.7% | UACC-257 melanoma 80.9% | M14 melanoma 86.1% | HCT-15 colon 90% | HT29 colon 87.9% | SNB-75 CNS 73.9% | SNB-19 CNS 98.6% | U251 CNS 89.3% | PC-3 prostate 66% | SK-MEL-5 melanoma 84% | UACC-62 melanoma 81% | LOX IMVI melanoma 96.2% | SK-MEL-28 melanoma 109%
